D2 antagonist: HTS Assay for Allosteric Antagonists of the Human D2 Dopamine Receptor: Primary Screen for Antagonists; AID 485344, 2010; D(2) dopamine receptor (Homo sapiens), P14416; inhibition, % at 10 µM; HEK293 TREx D2 cells, calcium flux, dopamine EC80; hit rate 2% among 340,000; in the data active = inhibition above about 30%; inactive = below that, where a call was filed
Target sequence (P14416 whole entry, looked up): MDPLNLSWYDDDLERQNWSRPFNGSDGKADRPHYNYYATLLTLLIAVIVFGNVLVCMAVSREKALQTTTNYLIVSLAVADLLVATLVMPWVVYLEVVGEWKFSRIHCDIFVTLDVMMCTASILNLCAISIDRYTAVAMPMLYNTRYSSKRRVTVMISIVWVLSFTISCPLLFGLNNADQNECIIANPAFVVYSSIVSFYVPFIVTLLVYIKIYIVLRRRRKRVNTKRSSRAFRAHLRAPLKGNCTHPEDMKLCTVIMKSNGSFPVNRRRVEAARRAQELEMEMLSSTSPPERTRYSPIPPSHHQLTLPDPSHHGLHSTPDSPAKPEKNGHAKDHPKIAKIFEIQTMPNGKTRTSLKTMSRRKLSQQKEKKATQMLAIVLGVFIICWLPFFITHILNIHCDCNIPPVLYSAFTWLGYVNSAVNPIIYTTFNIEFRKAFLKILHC
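Overnight-induced (tetracycline, 30 C) HEK293 T-REx cells carrying force-coupled D2 receive a no-wash calcium dye, then compound, then EC80 dopamine at 180 s; signals are read kinetically throughout.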
D2 ag-1: HTS Assay for Allosteric Agonists of the Human D2 Dopamine Receptor: Primary Screen for Agonists. D(2) dopamine receptor (Homo sapiens), P14416. HEK293 T-REx D2 cells, calcium flux agonist mode. activation, % at 2 µM. hit rate 0.53% among 340,000. AID 485358, 2010;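 active = activation over 3 SD above normal in the single-dose calcium agonist read, cut at about 30% in these data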
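Tetracycline-induced HEK293 T-REx cells with force-coupled D2 receptor, plated overnight at 30 C, loaded with no-wash calcium dye. After a 10 s baseline, compound was pin-added and calcium flux read kinetically for 180 s; calcium rises flagged agonists.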
D2 PAM-1: Beta-Arrestin HTS for Positive Allosteric Modulators of the Human D2 Dopamine Receptor: Potentiators; D(2) dopamine receptor (Homo sapiens), P14416; DiscoveRx D2 beta-arrestin cells, luminescence, 90 min; 100% = 57 uM dopamine signal; potentiation, % (concentration not given with the values); hit rate 0.23% among 360,000; in the data active = potentiation above about 50%; inconclusive = mostly about 30% to 49%
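PathHunter D2 cells, attached overnight at 37 deg C, received compound in DMSO plus dopamine at EC20 (50 nM final) for 90 min at 37 deg C. Beta-arrestin recruitment was read as luminescence after 1 h with detection reagent at ambient temperature.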
D2 PAM-2: HTS Assay for Positive Allosteric Modulators of the Human D2 Dopamine Receptor: Primary Screen for Potentiators | HEK293 T-REx D2, calcium flux, EC20 dopamine potentiation | potentiation, % at 10 µM | hit rate 0.34% among 340,000 | AID 485347, 2010;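 active = potentiation over 3 SD above the plate norm, cut at about 30% in these data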
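Tetracycline-induced Hek293 Trex D2 cells, force-coupled to calcium, loaded with no-wash calcium dye. Compound added with 180 s kinetic read for agonism, then EC20 dopamine and a further 180 s read for potentiation.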
D2 ag-2: Beta-Arrestin HTS for Positive Allosteric Modulators of the Human D2 Dopamine Receptor: Agonists; DiscoveRx PathHunter D2 beta-arrestin, luminescence, 90 min; 100% = 57 uM dopamine signal; hit rate 0.084% among 360,000; activation, % (concentration not given with the values); D(2) dopamine receptor (Homo sapiens), P14416; in the data active = activation above about 40%; inconclusive = between about 15% and that limit
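Agonist mode: compounds alone added to overnight-plated D2 PathHunter cells for 90 min at 37 C, with 57 uM final dopamine (EC100) defining full response. Beta-arrestin recruitment detected by chemiluminescent reagent, read after 1 h at ambient temperature.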
D3 arrestin ag: qHTS of D3 Dopamine Receptor Agonist: D3 Dopamine Receptor B-arrestin Agonist Confirmatory Assay | DiscoveRx D3 beta-arrestin cells, luminescence, 90 min | shares compounds with D2 ag-1 | Potency, µM (series often up to 76.9 µM), actives largely listed as activators | hit rate 4% among 2,300; note: nearly all actives have a fitted effect of over 70% in size
D2 ag-3: qHTS of D3 Dopamine Receptor Agonist: D2 Dopamine Receptor B-arrestin Agonist Counterscreen | DiscoveRx PathHunter D2 beta-arrestin, luminescence, 90 min; response scale: percent relative to full dopamine signal | shares compounds with D2 ag-1 | hit rate 5.9% among 2,300 | AID 720507, 2013 | Potency, µM (doses to about 76.9 µM), most hits filed as activators; note: nearly all actives have a fitted effect of over 70% in size
Of the large screens only hits and unclear results are named; the others gave an inactive call (follow-up assays come after a bar, where shown). Sampled rows, rich in hits. Any-hit rate of the full collection: about 2.4%. Unless noted, calls come from the whole dose curve; as a rule, active = well fitted activation curve with a large enough effect; inconclusive = small, poorly fitted or top-dose-only effect; inactive = flat fitted curve, though single readings scatter.

COc1ccc(-c2nc(CS(=O)CC(=O)NCc3ccco3)c(C)o2)cc1 (stereo unspecified)	none
CC(NC(=O)c1ccc(S(=O)(=O)Nc2ccccc2Cl)cc1)c1ccncc1 (stereo unspecified)	none (no result: D2 antagonist, D2 ag-1, D2 PAM-2)
Cc1ccc(-c2[nH]ncc2CN2CCN(C(=O)c3cccs3)CC2)cc1C	D2 antagonist 66, D2 ag-1 77 | D3 arrestin ag inconclusive | D2 ag-3 inactive
Fc1ccc(NC(=S)N2CCCC(c3ccccc3)=N2)cc1	none | D3 arrestin ag inactive | D2 ag-3 inactive
O=C(CCS(=O)(=O)c1cc(Br)cc2c1N(C(=O)C1CC1)CC2)NCc1ccccc1Cl	none (no result: D2 antagonist, D2 PAM-1, D2 ag-2)
CCN1C=C(Cc2cccs2)C2=C(C1)C(c1cccs1)C(C#N)=C(N)O2 (stereo unspecified)	D2 antagonist 81, D2 ag-1 44 | D3 arrestin ag inactive | D2 ag-3 inactive
C[C@H](CO)N1C[C@H](C)[C@@H](CN(C)S(=O)(=O)c2cccs2)Oc2c(NC(=O)NC3CCCCC3)cccc2C1=O	none (no result: D2 antagonist, D2 ag-1, D2 PAM-2)
CC(=O)NCCC(=O)Nc1cc(S(=O)(=O)N2CCCCC2)ccc1N1CCN(C)CC1	none
CCOc1ccc(-c2c(C)nn3c(C)c(C(=O)NCCc4ccc(C)cc4)cnc23)cc1OCC	none (no result: D2 antagonist, D2 PAM-1, D2 ag-2)
CC(C)(C)CC(=O)Nc1nnc(CCc2ccccc2)s1	none
O=C1c2cccc3c(N4CCCCC4)ccc(c23)C(=O)N1CCO	none
COc1ccc(Nc2ncc3c(n2)CC(c2ccc(OC)cc2)CC3=O)cc1 (stereo unspecified)	none (no result: D2 PAM-2)
Cc1ccccc1C(=O)NCC(=O)NNC(=O)CCN1CCN(c2ccccc2)CC1	D2 antagonist 72, D2 ag-1 82 | D3 arrestin ag inconclusive | D2 ag-3 inconclusive
COc1ccc(C(OCC(O)CNCCc2ccccc2)c2ccc(OC)cc2)cc1 (stereo unspecified)	D2 ag-1 51.4 | D3 arrestin ag inactive | D2 ag-3 inactive
COc1cccc(CN2CCN(c3ncccn3)CC2)c1OC	D2 antagonist 60, D2 ag-1 81, D2 ag-2 inconclusive | D3 arrestin ag inactive | D2 ag-3 inconclusive
CC(CCc1ccccc1)NC(=O)CN1CCc2ccccc2C1 (stereo unspecified)	D2 antagonist 67.9, D2 ag-1 71.3 | D3 arrestin ag inactive | D2 ag-3 inconclusive
COCCN(C(=O)C1=COCCO1)c1c(N)n(CC(C)C)c(=O)[nH]c1=O	none | D3 arrestin ag inactive | D2 ag-3 inactive
CCc1noc(C)c1C(=O)NNC(=O)c1cc(OC)cc(OC)c1	none | D3 arrestin ag inactive | D2 ag-3 inactive
Cc1ccc(C(C)C)c(OCCCNCc2cccnc2)c1	none
CCS(=O)(=O)N1CCC(C(=O)NCCCN2CCN(c3ccccc3F)CC2)CC1	D2 antagonist 86, D2 ag-1 69, D2 ag-2 inconclusive | D3 arrestin ag inconclusive | D2 ag-3 inconclusive
COc1ccc(NC(=O)CN(C)C(=O)c2ccc(OCc3ccccc3)c(OC)c2)cc1	D2 PAM-1 inconclusive
O=C(CC1SC(N2CCCC2)=NC1=O)Nc1ccc(C(=O)NCCOc2ccccc2F)cc1 (stereo unspecified)	D2 antagonist 52.1, D2 ag-1 65.8 | D3 arrestin ag inconclusive | D2 ag-3 inactive
CCOC(=O)c1ccccc1NC(=O)CSc1cn(CC(=O)N2CCOCC2)c2ccccc12	none (no result: D2 antagonist, D2 PAM-1, D2 ag-2)
